High-throughput results from PubChem.
ATXN2 expr inh – reduces ATXN2 reporter expression in HEK-293 cells | HEK-293 ATXN2-luciferase reporter, luminescence, 24 h | Potency, µM (highest dose often 57 µM), hits mostly inhibitors | actives 0.72% (n = 360,000) | AID 1745845; note: nearly all actives have a fitted effect of over 55% in size
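ATXN2-luciferase reporter cells (luciferase flanked by upstream and downstream ATXN2 gene portions) were treated 24 h at 37 °C with compounds at up to 57 uM. SteadyGlo luminescence gave expression; GF-AFC fluorescence gave viability.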
TGFb SMAD3 inh – inhibitors of TGF-b signaling; HepG2 CAGA-GFP TGF-b/SMAD3 reporter, GFP fluorescence, 18 h; TGF-beta stimulated, 500 pg/mL final; Potency, µM (doses to about 46.1 µM), usual class: inhibitors; actives 1.2% (n = 410,000); note: nearly all actives have a fitted effect of over 65% in size
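Read-out: total well GFP (ex488/em500-530) summed from mean per-cell fluorescence. Cells: HEPG2 CAGA-GFP, 1% FBS DMEM, 18 h at 37 degrees C with 500 pg/mL final TGF-beta. Unstimulated wells served as the full-inhibition control; stimulated DMSO wells = 0%.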
ATXN viability – viability counter-screen for ATXN expression inhibitors. actives 0.49% (n = 400,000). Potency, µM (doses to about 56.7 µM), actives largely listed as cytotoxic. S2 cells (HEK-293 line with an ATXN2-luciferase reporter) viability, CellTiter-Fluor protease fluorescence, 24 h; note: nearly all actives have a fitted effect of over 40% in size
IL1B secr inh – blocks inflammasome-driven IL-1 beta release | actives 4.7% (n = 360,000) | activity change, % at 57.5 µM | THP-1 LPS/ATP IL-1B secretion, AlphaLISA, 16 h; stronger effect = lower value | AID 743279; in the data active = activity change below about -50%; inconclusive = mostly about -30% to -49%
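THP-1 cells pretreated 1 hr with compounds (up to 57.5 uM final), then stimulated with LPS (250 ng/mL final) plus ATP (1.25 mM final); secreted IL-1B measured by AlphaLISA after 16 hr, decreased signal indicating inhibition.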
HepG2 tox – kills HepG2 cells in TGF-b inhibitor counter-screen | HepG2 CAGA-GFP viability, ATP luminescence, 18 h | Potency, µM (doses to about 46.1 µM), actives largely listed as cytotoxic | actives 0.76% (n = 410,000) | AID 588856
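HepG2 CAGA-GFP cells (1000/well, DMEM with 1% FBS) received compound, then TGF-beta at 500 pg/mL final, and were incubated 18 hours at 37 degrees C. Viability was read by CellTiter-Glo luminescence. Media-only wells were set as complete cell-killing and DMSO as no toxicity.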
Numbers stand for hits; – = inactive; ? = inconclusive; · = no result shown; ! = repeats disagree; [ ] = remark or other dose. Sampled rows, rich in hits. Any-hit rate of the full collection: about 5.7%. Unless noted, calls come from the whole dose curve; as a rule, active = well fitted curve in the direction sought with a large enough effect; inconclusive = small, poorly fitted or top-dose-only effect, or another doubt; inactive = no such curve, though single readings can be large; an effect the other way counts as inactive or inconclusive.

SMILES	ATXN2 expr inh	TGFb SMAD3 inh	ATXN viability	IL1B secr inh	HepG2 tox
CCOC(=O)[C@@H]1[C@H]2COc3ccc(Br)cc3[C@@H]2N2C(=O)N(c3ccc(Br)cc3)C(=O)[C@]12C	–	7.1µM	–	–	–
Cc1ccc(NC(=O)CSc2nc(=O)n(CCCN3CCOCC3)c3c2CCCC3)cc1F	–	–	–	-85	–
O=C1N[C@H](Cc2ccccc2)COC(=O)[C@H](Cc2ccc(F)cc2)C/C=C\C[C@@H]1CC(=O)N(CCO)Cc1ccccc1	?	?	?	?	–
COC(=O)[C@]12CCCCC=C1N(Cc1ccc3c(c1)OCO3)C(=O)[C@H](CC(=O)NCCCCc1ccccc1)C2	·	·	·	-55	·
O=C(NC1=NCCS1)c1cc(-c2cccc(Br)c2)nc2ccccc12	–	–	–	?	–
CC1CN(C(=O)C(C)Sc2nc3ccccc3s2)CC(C)O1 (stereo not drawn)	–	–	–	–	–
Cc1ccc(-c2nnc(Nc3ccc(CC(N)=O)cc3)c3ccccc23)cc1	–	13µM	–	?	–
CCOC(=O)c1csc(N/N=C2\CCCc3ccccc32)n1	·	?	–	–	–
COCC(C)NC(=O)CCS(=O)(=O)c1nc(-c2ccc(OC)cc2)cc(C(F)(F)F)n1 (stereo not drawn)	?	11µM	?	-102	–
Cc1ccc(C)c(CN2CCC3(CCC(CNC(=O)c4ccnn4C)O3)CC2)c1 (stereo not drawn)	·	·	–	·	·
O=c1cc(-c2ccccc2)oc2cc(O)ccc12	–	–	–	–	–
Nc1nc(Cl)nc2c1ncn2[C@@H]1O[C@H](CO)[C@@H](O)[C@H]1F	0.0097µM	·	·	·	·
O=C(CSc1nccn1-c1ccc(F)cc1)Nc1ccc(OC(F)(F)F)cc1	·	–	·	·	–
O=C(Nc1ccc(SC(F)F)cc1)c1ccc2nccnc2c1	–	–	?	-97	–
COc1ccc(Cl)cc1C(=O)Nc1ccncc1	–	–	–	-66.1	–
CCN(C(=O)C(=O)c1c(C)[nH]c2ccccc12)c1ccccc1	·	–	·	·	–
CCOC(=O)C1(C)CCCCCN1C(=O)/C=C/c1ccccc1 (stereo not drawn)	–	–	–	–	1µM
Cc1ccccc1OCC(O)CN1CCCCC1 (stereo not drawn)	?	–	–	–	–
Cc1cc(C)[n+]2[nH]c(N)c(N=Nc3ccccc3)c2n1	–	–	?	–	13µM
CCCOC(=O)Nc1nc2ccccc2o1	–	–	–	–	–
COc1cccc(OCCOc2c(OC)cccc2OC)c1	–	–	–	-59.7	–
CCN(CC)CCn1c2c(c(SCC(=O)Nc3cc(OC)cc(OC)c3)nc1=O)CCC2	–	–	–	–	–
COc1ccc(C(=O)CCN2CCc3cc(OC)c(OC)cc3C2)cc1	?	?	·	-58.9	–
O=C(COC(=O)/C=C/c1cccs1)NC(c1ccccc1)c1ccccc1	–	–	–	–	–
COc1ccc(CC2(CO)CCN(C/C=C/c3ccccc3OC)CC2)cc1	–	–	–	-81	–
SMILES	ATXN2 expr inh	TGFb SMAD3 inh	ATXN viability	IL1B secr inh	HepG2 tox
CSc1cccc(NC(=S)N2CCC(N(C)C3CCCCC3C)CC2)c1 (stereo not drawn)	–	–	–	-69	–
CCN(C(=O)CSc1nc2ccccc2nc1Cc1cccc(OC)c1)c1cccc(C)c1	·	15.8µM	·	·	–
C[C@H](NC(=O)OCc1ccccc1)C(=O)NNC(=O)[C@H](Cc1ccccc1)NC(=O)OC(C)(C)C	–	–	–	–	–
CCC(=O)N1CCc2cc(Br)cc(S(=O)(=O)N3CCC(C(=O)Nc4ccccc4CC)CC3)c21	–	–	–	·	–
O=C1CC(c2cccc(O)c2)c2c(nc(SCc3ccccc3F)[nH]c2=O)N1 (stereo not drawn)	–	–	–	·	7.1µM
C=CC(=O)N=c1sc2ccccc2n1-c1ccccc1	–[11.3 µM]	10µM	·	-103.7	4.47µM
O=C1c2ccccc2OC2(C=Cc3ccccc3O2)N1Cc1ccccc1 (stereo not drawn)	–	–	–	–	–
C(=C\c1ccccc1)/CN1CCN(C(c2cccc3ccccc23)c2nnnn2Cc2ccccc2)CC1 (stereo not drawn)	–	?	–	?	–
COc1ccc(CCNC(=O)Cn2c(-c3ccc(F)cc3)cc(C(C)=O)c2C)cc1OC	·	–	·	·	–
